Experimental data reported in the supplement of paper PMC6555819.

Legend:
Test in all cases: PBM binding z-score (relative to random genomic background probes); higher = stronger binding; sequences stand for … in GC…GCGATTGACAGCGTAGAATGAAGG
[1] = tested on: RARb homodimer (NR concentration 270 nM)
Method in brief: (§1)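 Random background probes are the reference for binding z-scores. These scores derive from regression-normalized fluorescence on custom Agilent 4×180K protein-binding microarrays incubated 1 h with ligand-free nuclear receptor dimers. Binding was detected with antibodies against each partner (one per run).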

[2] = tested on: RARg:RXRa (NR concentration 270 nM, RXRa partner concentration 90 nM)
Method in brief: as §1

[3] = tested on: RARg homodimer (NR concentration 270 nM)
Method in brief: as §1

[4] = tested on: RXRa DBDmut IVT, anti-RXR (DBD mutation: RXRa K156A/R161A, NR concentration 90 nM)
Method in brief: as §1

[5] = tested on: RXRa homodimer (NR concentration 180 nM)
Method in brief: as §1

[6] = tested on: THRa:RXRa (NR concentration 90 nM, RXRa partner concentration 90 nM)
Method in brief: as §1

[7] = tested on: THRa homodimer (NR concentration 90 nM)
Method in brief: as §1

[8] = tested on: VDR:RXRa (NR concentration 270 nM, RXRa partner concentration 90 nM)
Method in brief: as §1

[9] = tested on: VDR homodimer (NR concentration 270 nM)
Method in brief: as §1

Sequence	PBM binding z-score [1]	PBM binding z-score [2]	PBM binding z-score [3]	PBM binding z-score [4]	PBM binding z-score [5]	PBM binding z-score [6]	PBM binding z-score [7]	PBM binding z-score [8]	PBM binding z-score [9]
AGAATAAGGTTAAGATCAGGGAAACAGAATACAT	1.25	2.16	1.8	0.838	2.38	2.66	1.26	1.14	0.515
CAAACTAGGTCACCGGACGGTCAAAGTCCGCATG	4.41	6.71	6.04	1.41	4.05	3.5	1.73	3.59	1.1
CTTGCTAGGTCAATGGTCAGCTAAAGCAGCTCGC	2.82	3.48	4.68	1.61	2.34	2.13	0.43	0.921	-0.158
CAAACTAGGTCACAGGTCAAAGTCGAGCCAACCA	4.27	5.97	5.55	2.31	6.18	3.97	2.07	4.33	2.12
ATCGAAAGGTCGAGGTGAGAATAGAGAAAGGGAA	2.77	4.3	4.7	0.437	4.86	2.73	0.58	2.37	-0.0619
ATCTCTAGGTGAAGTTCAGTGAAAGATCGATAGA	1.53	1.3	1.46	0.512	0.437	1.19	0.0183	0.563	0.509
CGAACTAGGTCAGAACAGGACACTGAAGGATGAT	2.12	2.35	3.35	0.629	1.37	4.03	0.473	1.14	0.123
TAGCCTAGGTCAGATAGGGCCAGTATACGCTATA	1.93	2.8	3.74	-0.288	1.41	4.03	0.0301	1.11	-0.0363
ATCTCTAGGTAAGACTTAGTTCAGTGAAGAACGC	1.05	0.21	0.357	0.325	0.128	0.798	0.858	0.582	0.617
GCTATAAGTTGAAAGGGCAACCGAATGATTCTCG	2.13	2.28	1.81	1.24	2.42	1.16	-0.205	0.931	0.188
CCGACTGGGCCAAAGGTTACCATACTCAGTACGA	2.31	2.84	1.45	0.18	3.2	1.56	0.0942	1.21	-0.0479
ACTATTAGTTGACTTAGGGCTACCGATACGACGC	-0.0045	0.457	0.61	0.644	0.257	1.21	0.349	-0.0525	0.385
ATCGAAAGGTCGTGAGGTGGGTATACAGAAAGGC	2.93	4.59	3.86	1.52	5.16	2.6	0.377	3.58	1.38
GCTGCTAGGTCAGGTTGGTCAGGTAACGGGTACG	2.89	2.59	3.55	0.37	1.06	2.32	2.02	0.625	0.789
GCTGCTAGGTCAGGTTAGTCAGCTAACGGGTACG	2.62	2.89	3.82	0.579	1.17	2.36	0.56	0.235	0.0703
CCTACTGGGTCATCAGGTCATTGATATCAACGTT	4.25	5.07	5	2.14	4.38	3.97	3.17	4.24	3.06
CCGACAGGGGCAAGGTTACCATAACGCACAGCCA	1.43	1.58	1.94	0.0606	1.58	1.37	0.432	0.616	0.707
TCTTGTAGATCAATAGAGGTTAAGCAAGTGCGCT	1.25	0.719	0.343	0.564	1.32	2.68	-0.555	2.4	0.376
CAAACTAGGTCACGGAGGTCAAAGTCCGTGCGTA	5.44	7.06	7.31	3.08	7.23	4.74	3.58	7.92	5.9
CAACCTAGGTCAAGGTCAAAGTCGGTTTGTGCCA	5.28	6.18	6.82	2.98	6	4.3	3.92	5.45	4.12
TCGAGTAGGTCAGTCGGGGCATTCAGCCAACATA	2.3	2.49	3.17	0.903	1.32	2.4	-0.201	5.3	1.42
ACTCGGAGGAAAAAGGTCAGAGCTACGCCAGTGA	4.12	4.09	3.97	-0.291	3.67	2.24	-0.145	2.07	0.161
TATACAGGGTCAAAGGCGAGAGTACGAATGTCGA	3.17	5.39	5.04	2.92	6.67	3.42	0.888	4.59	3.09
CCTTACGGGTCACGAGGTTATATCACGACGAGCG	3.93	6.16	5.48	1.94	7.11	3.77	1.34	5.38	2.09
GCTGCAAGGTCAGGTTGGTCAGCTAACGGGTACG	3.9	4.56	5.49	2.04	3.72	3.26	1.48	2.81	1.23
CCTAACGGGTCACTCCAGGTTATAGCATCGGAGT	2.75	3.8	3.98	1.23	3.26	4.85	0.619	3.7	1.5

Sequence	PBM binding z-score [1]	PBM binding z-score [2]	PBM binding z-score [3]	PBM binding z-score [4]	PBM binding z-score [5]	PBM binding z-score [6]	PBM binding z-score [7]	PBM binding z-score [8]	PBM binding z-score [9]
TAGCCTAGGTCATGGGCCAGGATACCACGCGAAC	2.85	4.26	4.49	-0.534	3.86	3.22	1.33	1.97	0.424
TCATATAGGTAAACAAGTGAAAGTCCGTAAGTTA	0.321	0.396	0.548	1.76	1.12	0.265	0.0631	1.09	0.508
CCTTGGAGGACAGAAGGTCAGAGCTGTCCGCTTT	3.56	3.54	3.38	0.276	1.95	2.22	0.0306	1.12	0.62
CGTCCATGGTCAGCAGGTCAGTGAAAGCGACGTG	2.46	1.81	2.05	-0.144	0.937	0.887	-0.0849	0.0484	-0.456
GCTAGCAGGCCATTGGGGTCACTCAATGACGGGC	3.44	3.98	3.1	0.8	4.7	3.84	2.39	6.04	4.55
AATACAGGGTCACCAGGCCAGAGTAGGTACGAAT	3.63	6.17	6.17	2.62	7.47	3.85	1.88	4.82	2.7
TCATATAGGTAAATTCTAGGTGAAAGTCCGATCT	0.708	0.737	0.439	1.81	0.907	2.11	1.11	1.14	0.726
CGAACTAGGTCAAGGACTGTGAATCTCCGCACGC	2.85	3.76	4.41	1.33	2.35	2.52	1.03	1.17	0.0818
ACTATTAGTTGACTTAGGGCAACCTATACGACGC	0.929	0.744	1.05	0.811	0.654	1.72	0.279	0.406	0.34
TCATATAGGTAAATGCTAGCTGAAAGTCCGATCT	-0.406	0.14	0.178	1.68	0.565	-0.388	-0.402	0.702	0.142
CCTAGCAGGCCAGGGTCGCTCAAGCATTTCGCTT	0.411	0.213	-0.184	-0.345	0.948	1.23	-0.279	0.8	-0.195
AGAATGAGGTTTAGATCAGGGAAACAGAATACAT	-0.22	-0.0854	0.196	-0.146	-0.129	0.678	-0.242	-0.225	0.0888
ACTAGTCGGTCAGCTGAGGTCACACACAATTCGG	4.94	4.99	5.76	1.43	4.35	5.27	5.28	5.12	3.97
CCTCCAAGGTCAAAGGTCAGTGAAGAGATGACGG	5.51	8.61	7.7	3.97	10	4.65	2.63	6.52	3.92
GCGACTGGGGCAAAGCAGTTTACCATAAGGTTGG	0.187	0.073	0.187	0.0079	-0.0226	0.718	-0.284	0.278	-0.185
CGTCAAAGTTCAAGGTAACTTAACAGAAAGCAGC	3.81	5.06	6.29	4.24	4.36	2.71	0.957	3.73	2.74
TTACCAAGGTGACGGTCGTTGATCCCTCTGTAGA	1.18	0.607	0.608	-0.779	0.836	2.01	0.865	0.0426	-0.245
ACTCTTAGTTGACTTAGGGCAACCGATACGACGC	1.01	0.837	0.667	0.736	0.605	1.52	0.885	0.416	0.184
ATCTCTAGGTAAGACTCAGTTCAGGGAAGAACGC	0.949	0.767	0.451	0.408	0.569	1.12	0.955	1.06	1.72
TAGCCTAGGTCATGCGGACCAGTATAGTGTCGGC	2.76	3.99	4.25	0.668	3.05	2.84	1.12	1.99	-0.0352
TCTGGTAGGTCAACGATGGTCAGCTAATCTGCTA	3.75	4.31	4.78	1.26	3.49	2.98	0.7	2.2	0.622
AGAATGAGGGTATTAAGATCAGGGAATTGCGGTC	0.61	0.0247	0.0754	0.633	0.379	0.534	0.27	0.128	0.315
TAGCCTAGGTCCTTGGGCCAGTATAGTACGCATC	-0.937	-0.412	-0.296	-1.27	-0.549	-0.732	-1.37	-0.897	-1.06
GCTAACAGGCCATTTGGGTCACTCAATGACGGGC	2.13	1.1	1.63	0.69	1.06	2.13	0.884	1.45	0.601
GTACCAAGGTGAATAAGTCGTTGATGAGTAGGCG	0.43	0.827	0.671	-0.0366	0.742	1.21	0.531	0.0767	0.148
GCTGCTAGGTCAACTGATGGACAGCTAAAGCTCG	3.12	4.45	5.36	1.28	2.94	2.72	0.89	1.27	-0.122
